Source: PubChem BioAssay (NCATS)
Records with an inconclusive call do not appear. Entries that show only a call come without a potency. A number with no mark means an inactive call. Active and inactive are the calls of the source. Calls come from the whole dose curve; as a rule, active = well fitted curve in the direction sought with a large enough effect; inconclusive = small, poorly fitted or top-dose-only effect, or another doubt; inactive = no such curve, though single readings can be large; an effect the other way counts as inactive or inconclusive.

What was measured:
[1] = target: Aldehyde dehydrogenase, mitochondrial (Homo sapiens) (UniProt P05091); experiment: qHTS for Inhibitors of the Aldehyde Dehydrogenase Family (ALDH2) Primary screen (AID 2061308); note: nearly all actives have a fitted effect of over 55% in size
[2] = target: Retinaldehyde dehydrogenase 3 (Homo sapiens) (UniProt P47895); experiment: qHTS for Inhibitors of the Aldehyde Dehydrogenase Family (ALDH1A3) Primary screen (AID 2061315)

Row | Compound | Potency [1] | Potency [2] | activity change, negative = inhibition [1] | activity change, negative = inhibition [2]
1 | CCOc1ccccc1CNc1ncnc2ccc(-c3c(C)noc3C)cc12 | inactive | inactive |  | 
2 | COc1cccc(CNc2ccc(S(=O)(=O)Nc3cccc(N4CCNCC4)c3)cc2)c1O | inactive | inactive |  | 
3 | CCOc1ccc(CCNC(=O)C2(c3ccccc3)CC2)cc1OCC | inactive | inactive |  | 
4 | Cc1ccc(-c2cc(C(=O)Nc3ccc(Cl)cc3)c3ccccc3n2)cc1C | inactive | inactive |  | 
5 | O=C(NNc1nc2cc(F)ccc2n2cccc12)c1cnccn1 | inactive | inactive |  | 
6 | Cc1ccc(NC(=O)CN2C(=O)N/C(=C\c3cccn3-c3ccc(C(=O)NC#N)cc3)C2=O)cc1 | inactive | inactive |  | 
7 | O=C(NC1CCCc2c1cnn2-c1ccc(F)cc1F)c1cccs1 (centres undefined) | inactive | inactive |  | 
8 | Clc1ccc(-c2nc3ccccc3s2)cc1 | inactive | inactive |  | 
9 | COc1ccc(C2Nc3ccccc3C(=O)N2Cc2ccccc2)cc1COc1cccc(C)c1 (centres undefined) | inactive | inactive |  | 
10 | O=C(Nc1ccc2sccc2c1)Nc1nnc(-c2cccnc2)s1 | inactive | inactive |  | 
11 | COc1ccc(-c2nnc3n2N=C(c2ccccc2OC)CS3)cc1 | inactive | inactive |  | 
12 | FC(F)(F)c1ccccc1-c1nc(NCc2cccs2)c2ccccc2n1 | inactive | inactive |  | 
13 | N#Cc1ccnc(N2C(=O)CC[C@H]2C(=O)N(c2cncc(F)c2)[C@@H](C(=O)NC2CC(F)(F)C2)c2ccccc2Cl)c1 | inactive | inactive |  | 
14 | O=C1CCCC2=C1C(c1[nH]ncc1Cl)N=C(Nc1nc3c(Cl)cccc3o1)N2 (centres undefined) | inactive | inactive |  | 
15 | CC(=O)Nc1sc2c(c1-c1nc3ccccc3s1)CCN(C(=O)OC(C)(C)C)C2 | inactive | inactive |  | 
16 | Cc1ccc(NC(=O)CN2C(=O)N/C(=C\c3cccn3-c3cccc(-c4nn[nH]n4)c3)C2=O)cc1 | inactive | inactive |  | 
17 | O=C(Nc1cc(C(F)(F)F)ccc1Cl)[C@H](O)CCc1ccccc1 | inactive | inactive |  | 
18 | Cc1cccc(CNc2ccc(S(=O)(=O)Nc3nccs3)cc2)c1O | inactive | inactive |  | 
19 | NC(=O)c1cccc(-c2noc(-c3ccccc3C(F)(F)F)n2)c1 | inactive | inactive |  | 

Row | Compound | Potency [1] | Potency [2] | activity change, negative = inhibition [1] | activity change, negative = inhibition [2]
20 | Cc1ccc(S(=O)(=O)Nc2cnccc2C(=O)Nc2nc(-c3cccc(C)c3)cs2)cc1 | inactive | inactive |  | 
21 | C[C@H]1CN(S(=O)(=O)c2c(F)cccc2F)CCN1S(=O)(=O)c1ccc2c(c1)OCCO2 | inactive | inactive |  | 
22 | CCC(CC)C(=O)OC12C(OC(=O)C(C)C)C(C)C3(O)C(C=C(CO)CC4(O)C(=O)C(C)=CC43)C1C2(C)C (centres undefined) | inactive | inactive |  | 
23 | CC(=O)NC(c1cc(F)c2cccnc2c1O)C1CC1 (centres undefined) | inactive | inactive |  | 
24 | COc1ccccc1-n1cnc2cc(C(=O)N3CCCCC3)ccc21 | inactive | inactive |  | 
25 | COc1ccc(C2=Nn3c(nnc3-c3cccc(OC)c3OC)SC2)cc1OC | inactive | inactive |  | 
26 | Cc1cccc(CNc2ccnc(-c3ccccc3C(F)(F)F)n2)c1 | inactive | inactive |  | 
27 | O=C(Nc1ccc(F)c(C(F)(F)F)c1)Nc1nc(-c2ccncc2)cs1 | inactive | inactive |  | 
28 | CCCn1c(C)nc2c(N3CCOCC3)nc(C)nc21 | inactive | inactive |  | 
29 | C[C@@H]1O[C@@H](O[C@H]2[C@H](OC(=O)[C@]34CCC(C)(C)C[C@H]3C3=CCC5[C@@]6(C)C[C@H](O)[C@H](O[C@@H]7O[C@H](CO)[C@@H](O)[C@H](O)[C@H]7O)[C@](CO)(C(=O)O)C6CC[C@@]5(C)[C@]3(C)C[C@H]4O)OC[C@H](O)[C@@H]2O)[C@H](O)[C@H](O)[C@H]1O[C@@H]1OC[C@@H](O)[C@H](O[C@@H]2OC[C@](O)(CO)[C@H]2O)[C@H]1O (some centres undefined) |  |  | 7.32% [at 11.2 µM] | 18.8% [at 11.2 µM]
30 | CCCCN(C)C(=O)Cn1nc(-c2ccccc2C)ccc1=O | inactive | inactive |  | 
31 | FC(F)(F)c1cccc(-c2nc(NCc3ccc(-c4cccnc4)cc3)c3ccccc3n2)c1 | inactive | inactive |  | 
32 | O=S(=O)(c1ccc2c(c1)OCCO2)N1CCN(S(=O)(=O)c2cc(F)ccc2F)CC1 | inactive | inactive |  | 
33 | CC1CC(=O)NN=C1c1ccc(NCC(C)(C)NCC(O)COc2cc(Cl)ccc2C#N)cc1 (centres undefined) | inactive | inactive |  | 
34 | Cc1ccc(CCCn2c(CCNC(=O)C3CCCCC3)nc3ccccc32)cc1 | inactive | inactive |  | 
35 | COc1cccc(C2=Nn3c(nnc3-c3ccc(OC)cc3OC)SC2)c1 | inactive | inactive |  | 
36 | C(=C\c1cccs1)/c1cccnc1 | inactive | inactive |  | 
37 | Cc1nc2ccc(Nc3nc(-c4ccncc4)nc4ccccc34)cc2s1 | inactive | inactive |  | 
